Experiment [1] can be described thus: qHTS assay to identify small molecule phospholipidosis (PLD) inducers (AID 1259344; active means well fitted curve in the direction sought with a large enough effect; an effect the other way counts as inactive or inconclusive). The method in brief:
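Quantitative HTS in HepG2: compound plus LipidTOX Red dye for 24 h, paraformaldehyde fixation with Hoechst 33342, widefield high-content imaging; amiodarone as positive and DMSO as negative control.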

Experiment [2] can be described thus: qHTS assay to identify small molecule HDAC inhibitors (AID 1259364). Further: nearly all actives have a fitted effect of over 45% in size. Further: potency means the concentration at half of the fitted maximal effect. The procedure, abridged: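 Luminescence from a cell-permeant luminogenic class I/II HDAC substrate reports endogenous deacetylase activity in intact HCT-116 cells treated with compounds for 2 h.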
A general note: qHTS replaces the single test concentration by a dilution series.

The nature of experiment [3]: qHTS assay to identify small molecule HDAC inhibitors - cell viability counter screen (AID 1259365). Further: nearly all actives have a fitted effect of over 50% in size. Further: potency means the concentration at half of the fitted maximal effect. The procedure, abridged:
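Cytotoxicity was gauged in wild-type HCT-116 cells after a brief 2hr treatment with DMSO-dissolved compounds at 37C and 5% CO2, using CellTiter-Glo luminescence developed for 30min at room temperature.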

Experiment [4] in a line: qHTS assay to identify small molecule agonists of the sonic hedgehog signaling (Shh) pathway (AID 1259368; calls by dose curve;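 further: NIH/3T3-derived 3T3Gli1-Luc cells carrying a stable Gli1-driven firefly luciferase reporter; series mostly up to about 92 µM; nearly all actives have a fitted effect of over 15% in size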). The method in brief: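 3T3Gli1-Luc (NIH/3T3 clone, stable Gli1-Luc); 4 hr pre-incubation, then cpd in DMSO 24 hr, 37 C/5% CO2; luciferase reagent 30 min RT; luminescence.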
Experiment [5] has as its target Estrogen receptor (Homo sapiens) (UniProt P03372). Nature of the experiment: qHTS assay to identify small molecule antagonists of the estrogen receptor alpha (ER-alpha) signaling pathway using the BG1 cell line in the presence of 0.1 nM 17-beta-estradiol (AID 1259244). Further: nearly all actives have a fitted effect of over 50% in size. Further: potency means the concentration at half of the fitted maximal effect. The procedure, abridged:
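Cells: VM7Luc4E2, endogenous ER-alpha, 4x ERE-luc stable. Pre-culture 5 d, phenol red-free, charcoal-stripped FBS. Plated 24 h, compound + E2 0.1 nM final, 22 h 37C/5% CO2. Readout ONE-Glo luminescence.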

Experiment [6] is described as follows: qHTS assay to identify small molecule agonists of the sonic hedgehog signaling (Shh) pathway - cell viability counter screen (AID 1259366). Further: nearly all actives have a fitted effect of over 50% in size. Further: potency means the concentration at half of the fitted maximal effect. The method in brief: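 Stable Gli1-Luc NIH/3T3 clone, 2,000 cells/well. Compound exposure 24hr at 37C. Read-out: CellTiter-Fluor fluorescence.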
The nature of experiment [7]: qHTS assay to identify small molecule antagonists of the sonic hedgehog signaling (Shh) pathway - cell viability counter screen (AID 1259367). Further: nearly all actives have a fitted effect of over 55% in size. Further: potency means the concentration at half of the fitted maximal effect. The procedure, abridged:
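Seed 3T3 Gli1-Luc cells at 2,000 per well; incubate 4 hr; add compound in DMSO, then conditioned medium; incubate at 37C with 5% CO2; add CellTiter-Fluor after 23 hr; read fluorescence 1 hr later.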

Experiment [8] in a line: qHTS assay to identify small molecule antagonists of the sonic hedgehog signaling (Shh) pathway (AID 1259369; calls by dose curve; further: nearly all actives have a fitted effect of over 45% in size; further: potency means the concentration at half of the fitted maximal effect). The method in brief: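 3T3Gli1-Luc, conditioned-medium-stimulated, 24hr cpd, 37C/5% CO2; Gli1-driven firefly Luc luminescence after 30min RT with luciferase reagent. Cells plated 4hr before cpd.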
For experiment [9], the target named is Estrogen receptor beta (Homo sapiens) (UniProt Q92731). The experiment in a line: qHTS assay to identify small molecule agonists of the estrogen receptor beta (ER-beta) signaling pathway (AID 1259377; active means well fitted activation curve with a large enough effect in the signal ratio in the repeat runs, not every such curve was filed as active; the % refers to the signal ratio). The procedure, abridged: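 Measured by fluorescence intensity from a B/G FRET beta-lactamase substrate (2 h, room temperature) in ER-beta-UAS-bla HEK293T cells treated with DMSO-dissolved compounds for 16 hr at 37C and 5% CO2.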
Estrogen receptor beta (Homo sapiens), sequence (Q92731 whole entry, looked up): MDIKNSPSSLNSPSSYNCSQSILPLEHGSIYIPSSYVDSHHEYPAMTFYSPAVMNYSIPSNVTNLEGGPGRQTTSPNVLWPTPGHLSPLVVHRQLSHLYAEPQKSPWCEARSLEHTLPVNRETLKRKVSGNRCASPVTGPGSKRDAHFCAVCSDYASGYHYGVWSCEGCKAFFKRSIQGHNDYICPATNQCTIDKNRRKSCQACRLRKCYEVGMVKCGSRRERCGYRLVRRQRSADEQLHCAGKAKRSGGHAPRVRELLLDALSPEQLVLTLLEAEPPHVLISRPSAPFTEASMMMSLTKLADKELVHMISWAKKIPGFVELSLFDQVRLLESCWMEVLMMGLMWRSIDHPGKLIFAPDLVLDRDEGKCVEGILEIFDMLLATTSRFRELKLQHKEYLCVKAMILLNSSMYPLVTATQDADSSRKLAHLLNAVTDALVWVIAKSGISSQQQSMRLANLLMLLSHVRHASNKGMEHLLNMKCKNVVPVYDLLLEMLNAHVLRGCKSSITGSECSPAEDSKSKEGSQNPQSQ

The target is the same in experiment [10]. Nature of the experiment: qHTS assay to identify small molecule antagonists of the estrogen receptor beta (ER-beta) signaling pathway (AID 1259378; active means well fitted inhibition curve with a large enough effect in the signal ratio in the repeat runs, not every such curve was filed as active; the % refers to the signal ratio; further: potency means the concentration at half of the fitted maximal effect). The method in brief:
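ER-beta-UAS-bla HEK293T cells in 2% charcoal-stripped FBS medium treated with compound plus 1nM final 17-beta-estradiol for 16 hr at 37C. Beta-lactamase reporter read by FRET substrate fluorescence after 2 hours at room temperature.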

Structures are written as SMILES. “And” between values parts separate entries of the source, which are not always exact repeats. Equal values may be shown once. Results filed as inconclusive are left out. Where a structure was tested more than once in an assay, its records may differ in their call. The source made the active and inactive calls. Unless noted, the call rests on the fitted dose curve; in most records, active means well fitted curve in the direction sought with a large enough effect in the repeat runs; inconclusive means weak or mixed curves; inactive means no such curve, though single readings can be large; an effect the other way counts as inactive or inconclusive.
On the % scale 0 is the no-effect control and ±100 the full control effect.

Estrogen receptor (Homo sapiens), sequence (P03372 whole entry, looked up): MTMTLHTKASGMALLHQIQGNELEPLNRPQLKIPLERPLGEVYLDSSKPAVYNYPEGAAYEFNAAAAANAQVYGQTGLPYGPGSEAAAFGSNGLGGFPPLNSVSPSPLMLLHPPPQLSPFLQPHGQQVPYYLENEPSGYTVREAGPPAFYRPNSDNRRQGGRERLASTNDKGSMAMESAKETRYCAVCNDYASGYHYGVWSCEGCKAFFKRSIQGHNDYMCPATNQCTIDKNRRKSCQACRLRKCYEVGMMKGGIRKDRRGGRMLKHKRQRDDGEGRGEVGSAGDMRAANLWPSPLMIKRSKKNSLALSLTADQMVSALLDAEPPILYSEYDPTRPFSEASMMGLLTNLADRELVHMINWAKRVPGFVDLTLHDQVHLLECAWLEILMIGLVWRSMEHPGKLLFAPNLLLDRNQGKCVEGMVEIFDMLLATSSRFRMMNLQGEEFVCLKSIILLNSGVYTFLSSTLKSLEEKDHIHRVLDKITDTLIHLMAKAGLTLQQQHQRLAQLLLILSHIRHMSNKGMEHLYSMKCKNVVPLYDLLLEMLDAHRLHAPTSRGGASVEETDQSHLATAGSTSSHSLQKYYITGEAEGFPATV

For `Oc1cccc2cccnc12`, the outcome in experiment [1] and in experiment [4] was inactive. The Potency result in experiment [2] and in [3] was “inactive” throughout.
Take `Nc1ccc(-c2ccc(N)cc2)cc1`: the Potency entry in experiment [5], in experiment [2], in experiment [3], in experiment [6], in experiment [7] and in experiment [8] was “inactive” each time. In addition, the Potency result in experiment [10] is “inactive”. The compound was classed as inactive in experiment [4] and in experiment [9].
Take `Nc1ccc(-c2ccc(N)c(Cl)c2)cc1Cl`: the Potency in experiment [5] was 48.6 µM (active); in experiment [2] it was “inactive and 27.3 µM (active)”; in experiment [6], “inactive and 7.18 µM (active) and 30.6 µM (active)”; in [7], 2.27 µM (active) and 8.63 µM (active); in experiment [10], 25.5 µM (active) and 30.6 µM (active). In experiment [3], the Potency result is “inactive”. Also, the outcome in experiment [4] was inactive.
For the compound `COP(=O)(OC)OC=C(Cl)Cl`, the Potency result in experiment [5], in experiment [2], in [3], in [6], in experiment [7] and in experiment [10] was “inactive” in each case. The compound was called inactive in experiment [1], in experiment [4] and in experiment [9].
For the compound `O=C(O)c1nc(Cl)ccc1Cl`, the Potency entry in [5], in [2], in experiment [3], in experiment [6], in [7] and in experiment [8] was “inactive” each time. Also, in [4], the compound was classed as inactive.
In the case of `C1CCC(NC2CCCCC2)CC1`, the Potency entry in experiment [5], in [2], in experiment [3], in [6] and in experiment [7] was “inactive” in each case. Moreover, the call in experiment [1] and in [4] was inactive.
Consider `Cc1cc(-c2ccc(N)c(C)c2)ccc1N`, for which the Potency was 34.4 µM (active) in [5] and 48.4 µM (active) in [2]. The Potency result in experiment [3], in experiment [6] and in experiment [7] was “inactive” in each case. The compound was called inactive in [4].
On to `CC(Cl)(Cl)C(=O)O`, for which the Potency result in experiment [5], in experiment [2], in [3], in experiment [6], in [7] and in [10] was “inactive” in each case. The compound was called inactive in experiment [4] and in experiment [9].
As to `CC(=O)[O][Hg][c]1ccccc1`, the Potency in experiment [5] was 2.71 µM (active) and 6.86 µM (active) and 8.41 µM (active); in [2], 21.5 µM (active) and 8.63 µM (active) and 13.3 µM (active); in experiment [3] it was 3.82 µM (active) and 6.11 µM (active) and 16.8 µM (active); in experiment [6], 606 nM (active) and 1.37 µM (active) and 1.5 µM (active); in experiment [7], 1.08 µM (active) and 2.17 µM (active) and 1.33 µM (active); in experiment [8], 121 nM (active) and 61.1 nM (active) and 8.4 nM (active). Further, the Potency in experiment [10] is 3.44 µM (active). Moreover, the call in experiment [1] and in experiment [4] was inactive.
`CNC`: the Potency result in experiment [2], in [3], in experiment [6] and in experiment [7] was “inactive” each time. The outcome in [4] was inactive.
For `CCC(=O)C(CC(C)N(C)C)(c1ccccc1)c1ccccc1` (stereo not given), the Potency result in experiment [5], in [2] and in experiment [10] was “inactive” throughout. Besides, the PLD induction in [1] is 2.52% [at 3.15 µM] (inactive). In addition, the Potency in [7] is 27.4 µM (active). Also, the compound was called inactive in experiment [4] and in experiment [9].
Take `COP(=O)(OC)C(O)C(Cl)(Cl)Cl` (stereo not given): the compound was classed as inactive in experiment [1] and in experiment [4]. Besides, the Potency entry in [2], in experiment [3], in [6] and in [7] was “inactive” throughout.
As to `CCCCCCCCCCCCOS(=O)(=O)O`, the Potency result in experiment [2], in experiment [3], in [6] and in experiment [7] was “inactive” in each case. Further, the compound was classed as inactive in [4].
For `OCCOc1ccccc1`, the Potency entry in [5], in experiment [2], in experiment [3], in experiment [6], in experiment [7] and in experiment [10] was “inactive” in each case. The result in [1], in experiment [4] and in experiment [9] was inactive.
For `CC[N+](CC)(CC)CC`, the compound was classed as inactive in experiment [1] and in experiment [4]. Also, the Potency result in experiment [2], in experiment [3], in experiment [6] and in [7] was “inactive” each time.
Turning to `O=C(O)C(Cl)Cl`, the Potency entry in experiment [5], in experiment [2], in experiment [3], in experiment [6] and in experiment [7] was “inactive” in each case. For the same compound, the call in experiment [1] and in [4] was inactive.
On to `O=C(O)C(Cl)(Cl)Cl`, for which the outcome in [1] and in experiment [4] was inactive. The Potency entry in experiment [2], in experiment [3], in experiment [6], in [7] and in experiment [8] was “inactive” each time.
`CCCCCCCCCCCCCC[P+](CCCCCC)(CCCCCC)CCCCCC`: the Potency in experiment [5] was 2.74 µM (active) and 3.09 µM (active) and 3.43 µM (active); in experiment [3], 34.5 µM (active) and 69.1 µM (active) and inactive; in [6], 13.7 µM (active) and 21.9 µM (active) and inactive; in [7] it was 15.4 µM (active) and 54.9 µM (active) and inactive. For the same compound, in experiment [2], the Potency entry was “inactive”. Besides, the call in [4] was inactive.
For the compound `COCC(=O)N(c1c(C)cccc1C)C(C)C(=O)OC` (stereo not given), the Potency entry in [5], in experiment [2], in [3], in experiment [6], in experiment [7] and in [10] was “inactive” throughout. In addition, the call in experiment [1], in [4] and in [9] was inactive.
As for `CCNc1nc(Cl)nc(NCC)n1`, the Potency entry in [5], in experiment [2], in experiment [3], in experiment [6], in [7] and in [10] was “inactive” in each case. Further, the compound was called inactive in [1], in [4] and in experiment [9].
Turning to `CCOP(=S)(OCC)Oc1ccc2c(C)c(Cl)c(=O)oc2c1`, the call in [1], in [4] and in [9] was inactive. Besides, the Potency entry in experiment [2] was “inactive and 11.9 µM (active)”. For the same compound, the Potency result in experiment [3], in experiment [6] and in experiment [7] was “inactive” in each case.
As to `C=CCOC(Cn1ccnc1)c1ccc(Cl)cc1Cl` (stereo not given), the call in [1] and in experiment [4] was inactive. Moreover, the Potency entry in experiment [2], in experiment [3], in [6] and in experiment [7] was “inactive” in each case. Besides, the Potency in experiment [8] was 13.7 µM (active) and 9.69 µM (active).
Consider `Nc1ccccc1`, for which the result in experiment [1] and in experiment [4] was inactive. Besides, the Potency entry in experiment [2], in experiment [3], in experiment [6], in experiment [7] and in experiment [8] was “inactive” throughout.
Consider `C[N+](C)(C)Cc1ccccc1`, for which the Potency entry in experiment [5], in experiment [2], in [3], in experiment [6] and in experiment [7] was “inactive” throughout. For the same compound, the result in experiment [4] was inactive.
`O=c1[nH]c(=O)n(Cl)c(=O)n1Cl`: the compound was called inactive in experiment [1] and in experiment [4]. Moreover, the Potency result in experiment [2], in experiment [3], in [6] and in [7] was “inactive” in each case.
`Cc1cc(Cl)ccc1OCC(=O)O`: the Potency entry in experiment [5], in experiment [2], in [3], in experiment [6] and in [7] was “inactive” in each case. Besides, the compound was classed as inactive in experiment [4].
On to `O=P1(N(CCCl)CCCl)NCCCO1` (stereo not given), for which the Potency entry in [5], in experiment [2], in experiment [3], in experiment [6] and in [7] was “inactive” in each case. The compound was called inactive in [1] and in [4].
Turning to `Nc1ccc(Cl)cc1`, the Potency entry in experiment [5], in experiment [3], in experiment [6], in [7] and in [8] was “inactive” each time. Besides, the Potency entry in [2] is “inactive and 27.8 µM (active)”. Moreover, the outcome in experiment [4] was inactive.
For `CC[n+]1ccccc1`, the Potency entry in [2], in experiment [3], in experiment [6] and in experiment [7] was “inactive” each time. Also, the compound was classed as inactive in experiment [4].
